# PubChem BioAssay
# The source made the active and inactive calls.
# Legend:
# [1] = binders of probe aFSTL3 on microarray, primary screen, stem cell growth factor project, biochemical, small-molecule microarray, fluorescence 635/667 (AID 1064); settings: higher = more signal;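 further: measures binding of the biotinylated anti-FSTL3 antibody to printed compounds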
# [2] = binders from COS7 lysate, DM2A8 probe, primary screen, torsin A project, cell lysate, small-molecule microarray, fluorescence 635/667 (AID 1065); settings: higher = more signal, COS7 lysate expressing mutant human TOR1A
# [3] = binders of probe aFGF2 on microarray, primary screen, stem cell growth factor project, biochemical, small-molecule microarray, fluorescence 635/667 (AID 1067); settings: higher = more signal;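 further: measures binding of biotinylated aFGF2 protein to printed compounds on slides; z-score merges feature fluorescence and signal-to-noise across triplicate slides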
# [4] = binders of probe aFGF10 on microarray, primary screen, stem cell growth factor project, biochemical, small-molecule microarray, fluorescence 635/667 (AID 1071); settings: higher = more signal;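 further: score merges 667 nm spot intensity and signal to noise from triplicate slides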
# [5] = target: Neurogenic locus notch homolog protein 2 (Homo sapiens) (UniProt Q04721); test: Notch2 binders on small-molecule microarrays, primary screen, biochemical, small-molecule microarray, 635 nm fluorescence, stem cell growth factors (AID 1073); settings: Notch2 binding, higher = more signal
# [6] = target: Pro-neuregulin-1, membrane-bound isoform (Homo sapiens) (UniProt Q02297); test: NRG1 binders on small-molecule microarrays, primary screen, psychiatric disease protein project, biochemical, small-molecule microarray, fluorescence 635/667 (AID 1075); settings: NRG1 binding, 635 nm fluorescence, higher = more signal;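 further: score combines 667 nm spot fluorescence with signal to noise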
# [7] = test system: Neuregulin-1 EGF-like domain; test: binders of neuregulin-1 EGF-like domain, primary screen, biochemical, small-molecule microarray, 635 nm fluorescence (AID 1081); settings: small-molecule microarray binding, higher = more signal;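 further: binding of the protein to compounds printed on small-molecule microarray slides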
# [8] = FRG1 promoter luciferase signal modulators, primary screen, FRG1 inhibition for FSHD, cell-based, C2C12 myotubes, firefly/Renilla luciferase, luminescence (AID 1084); settings: higher = more signal, called active from +8 up or from −8 down
# [9] = binders of probe aFST on microarray, primary screen, stem cell growth factor project, biochemical, small-molecule microarray, fluorescence 635/667 (AID 1086); settings: higher = more signal;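 further: score merges 667 nm fluorescence with signal-to-noise of each printed compound spot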
# [10] = binders of probe aHhip on microarray, primary screen, stem cell growth factor project, biochemical, small-molecule microarray, fluorescence 635/667 (AID 1087); settings: higher = more signal;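 further: score merges spot fluorescence at 667nm with spot signal to noise ratio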
# Chain of Pro-neuregulin-1, membrane-bound isoform (Homo sapiens) (Q02297 whole entry, looked up, the tested form may be a part, canonical isoform): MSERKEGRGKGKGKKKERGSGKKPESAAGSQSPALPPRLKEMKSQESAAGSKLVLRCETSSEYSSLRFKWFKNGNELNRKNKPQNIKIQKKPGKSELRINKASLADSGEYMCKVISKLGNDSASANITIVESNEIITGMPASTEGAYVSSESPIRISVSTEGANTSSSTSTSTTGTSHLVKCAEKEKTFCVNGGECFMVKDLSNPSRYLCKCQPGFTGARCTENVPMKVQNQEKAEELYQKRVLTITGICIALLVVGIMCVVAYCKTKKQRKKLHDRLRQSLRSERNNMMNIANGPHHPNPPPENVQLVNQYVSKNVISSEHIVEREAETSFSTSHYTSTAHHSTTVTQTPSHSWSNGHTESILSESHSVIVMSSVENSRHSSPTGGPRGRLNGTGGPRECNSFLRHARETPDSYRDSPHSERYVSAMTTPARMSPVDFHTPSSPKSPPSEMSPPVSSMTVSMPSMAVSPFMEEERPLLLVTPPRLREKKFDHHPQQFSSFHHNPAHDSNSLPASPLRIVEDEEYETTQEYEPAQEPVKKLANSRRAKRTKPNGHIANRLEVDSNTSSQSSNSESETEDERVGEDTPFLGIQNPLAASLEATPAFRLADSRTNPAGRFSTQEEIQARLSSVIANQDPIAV
# Chain of Neurogenic locus notch homolog protein 2 (Homo sapiens) (Q04721 whole entry, looked up, canonical isoform): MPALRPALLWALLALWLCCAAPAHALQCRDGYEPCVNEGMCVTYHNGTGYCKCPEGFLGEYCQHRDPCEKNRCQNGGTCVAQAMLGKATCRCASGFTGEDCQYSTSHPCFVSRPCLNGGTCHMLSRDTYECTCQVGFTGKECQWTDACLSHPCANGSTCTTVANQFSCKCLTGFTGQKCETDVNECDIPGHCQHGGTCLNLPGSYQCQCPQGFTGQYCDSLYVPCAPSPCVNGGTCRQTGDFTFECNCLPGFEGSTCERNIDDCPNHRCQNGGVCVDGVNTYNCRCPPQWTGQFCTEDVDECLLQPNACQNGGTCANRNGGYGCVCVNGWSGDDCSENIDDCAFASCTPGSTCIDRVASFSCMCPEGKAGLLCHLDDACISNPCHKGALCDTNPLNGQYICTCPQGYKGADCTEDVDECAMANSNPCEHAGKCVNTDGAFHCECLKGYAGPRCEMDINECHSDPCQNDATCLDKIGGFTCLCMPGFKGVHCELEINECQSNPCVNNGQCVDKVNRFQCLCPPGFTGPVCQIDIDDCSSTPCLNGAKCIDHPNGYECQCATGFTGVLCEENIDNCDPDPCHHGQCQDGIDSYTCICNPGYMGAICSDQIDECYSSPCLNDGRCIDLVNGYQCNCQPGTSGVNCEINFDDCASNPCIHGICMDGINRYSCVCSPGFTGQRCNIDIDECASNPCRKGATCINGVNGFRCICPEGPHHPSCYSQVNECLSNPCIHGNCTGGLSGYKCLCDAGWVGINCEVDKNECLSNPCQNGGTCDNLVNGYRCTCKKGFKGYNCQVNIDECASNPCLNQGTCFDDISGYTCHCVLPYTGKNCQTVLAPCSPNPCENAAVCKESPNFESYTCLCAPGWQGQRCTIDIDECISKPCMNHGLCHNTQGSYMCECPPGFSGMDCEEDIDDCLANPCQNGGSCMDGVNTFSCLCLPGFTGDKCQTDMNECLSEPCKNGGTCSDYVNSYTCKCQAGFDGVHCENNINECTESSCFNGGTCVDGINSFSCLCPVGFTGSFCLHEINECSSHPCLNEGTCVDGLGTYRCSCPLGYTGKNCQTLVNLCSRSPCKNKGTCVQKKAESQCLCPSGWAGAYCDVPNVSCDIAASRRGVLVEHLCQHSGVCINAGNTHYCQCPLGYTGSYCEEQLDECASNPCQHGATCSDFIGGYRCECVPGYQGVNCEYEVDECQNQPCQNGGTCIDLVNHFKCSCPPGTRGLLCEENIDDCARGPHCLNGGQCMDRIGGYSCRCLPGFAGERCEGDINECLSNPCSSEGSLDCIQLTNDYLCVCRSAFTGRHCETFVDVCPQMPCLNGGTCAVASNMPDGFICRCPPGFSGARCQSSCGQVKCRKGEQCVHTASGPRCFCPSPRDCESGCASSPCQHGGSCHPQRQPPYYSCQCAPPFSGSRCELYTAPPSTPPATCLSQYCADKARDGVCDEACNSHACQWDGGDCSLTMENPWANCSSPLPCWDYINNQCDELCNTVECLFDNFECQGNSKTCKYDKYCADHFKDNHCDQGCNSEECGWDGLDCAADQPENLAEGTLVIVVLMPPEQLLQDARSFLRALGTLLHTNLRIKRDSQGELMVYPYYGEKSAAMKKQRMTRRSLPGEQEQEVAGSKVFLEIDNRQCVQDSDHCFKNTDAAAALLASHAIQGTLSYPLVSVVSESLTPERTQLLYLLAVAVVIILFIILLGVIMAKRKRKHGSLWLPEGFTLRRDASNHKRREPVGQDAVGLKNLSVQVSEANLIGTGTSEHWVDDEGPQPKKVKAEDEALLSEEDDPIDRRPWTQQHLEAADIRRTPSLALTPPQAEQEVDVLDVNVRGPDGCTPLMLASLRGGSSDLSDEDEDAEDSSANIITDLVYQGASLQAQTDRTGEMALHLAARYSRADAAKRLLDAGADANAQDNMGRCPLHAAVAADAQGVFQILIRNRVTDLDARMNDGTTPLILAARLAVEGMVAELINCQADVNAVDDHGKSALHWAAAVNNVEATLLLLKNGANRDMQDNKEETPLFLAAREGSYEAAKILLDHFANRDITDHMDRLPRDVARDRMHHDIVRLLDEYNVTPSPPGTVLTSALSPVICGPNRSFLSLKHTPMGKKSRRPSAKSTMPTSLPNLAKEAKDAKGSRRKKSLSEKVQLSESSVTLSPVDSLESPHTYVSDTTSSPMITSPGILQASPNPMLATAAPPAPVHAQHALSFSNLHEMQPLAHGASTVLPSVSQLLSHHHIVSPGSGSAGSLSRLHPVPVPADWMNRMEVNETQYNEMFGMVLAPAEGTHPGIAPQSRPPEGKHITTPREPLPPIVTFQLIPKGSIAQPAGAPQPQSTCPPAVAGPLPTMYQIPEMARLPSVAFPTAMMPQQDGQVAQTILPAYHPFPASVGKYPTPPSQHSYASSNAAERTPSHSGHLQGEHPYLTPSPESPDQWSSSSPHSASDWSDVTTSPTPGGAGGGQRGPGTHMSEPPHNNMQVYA
Structure (SMILES),composite z-score [1],composite z-score [2],composite z-score [3],composite z-score [4],composite z-score [5],composite z-score [6],composite z-score [7],z-score [8],composite z-score [9],composite z-score [10]
C=CC[C@@]12N=C(c3ccc(OCCCO)cc3)O[C@@H]1c1ccccc1N(Cc1ccccc1)C2=O,1.16,1.43,0.302,0.524,0.552,1.44,1.31,-3.36 (inactive),2.19,0.145
CCOC(=O)C1=CC[C@@H](c2ccccc2Cl)N(S(=O)(=O)c2ccc(C)cc2)[C@H]1c1cccc(OC)c1,-0.329,0.0632,-0.0276,0.317,0.408,0.0948,0.971,-0.38 (inactive),0.289,0.0139
CCCCN1CC=CC23O[C@@H]4C=CCOC(=O)[C@@H]4[C@H]2C(=O)N(C(CO)C(C)C)[C@@H]3C1=O (stereo not given in full),0.0186,-0.438,-0.124,-0.275,-0.758,-0.397,-0.0125,0.353 (inactive),-0.288,-0.13
O=C1O[C@H](c2ccccc2)[C@H](c2ccccc2)N2[C@H]1[C@@H](C(=O)N1CCN(c3ncccn3)CC1)[C@]1(C(=O)Nc3ccccc31)[C@H]2c1ccc(O)cc1,0.258,0.918,-0.0718,0.366,0.239,1.23,1.28,1.07 (inactive),0.3,0.0972
[N-]=[N+]=NCc1ccccc1[C@@H]1OC(c2ccc(OCCCO)cc2)=N[C@]1(Cc1ccccc1)C(=O)NCc1ccccc1,-0.158,-0.649,0.227,0.22,1.3,1.56,0.744,-2.16 (inactive),0.846,0.0373
CCCCNC(=O)c1ccc(C#C[Si](C)(C)C)c(OC(C)=O)c1,-0.175,0.293,-0.0718,0.112,0.277,-0.166,0.103,1.87 (inactive),-0.0501,-0.0726
COC(=O)[C@@H]1N=C(c2ccc(OCCCO)cc2)O[C@@H]1c1ccccc1CN=[N+]=[N-],0.879,-0.744,0.0062,-0.784,-0.549,1.21,0.945,1.81 (inactive),0.646,0.291
CCOC(=O)C[C@H]1[C@H](OC(=O)c2cc3ccccc3oc2=O)[C@@H](NC(=O)C2CCCCC2)c2cc(OCCCO)ccc2N1C(=O)Cc1ccc(OC)cc1,-0.0716,0.714,0.0066,0.65,0.54,0.052,0.72,0.198 (inactive),0.352,-0.201
CC(C)C[C@H]1NC(=O)[C@H](Cc2ccccc2)NC(=O)[C@@]23C(=O)N[C@@H](Cc4ccccc4)C2[C@H](C)[C@@]2(C)O[C@H]2C3/C=C/C/C=C\CNC1=O (stereo not given in full),-0.263,0.919,-0.116,0.461,0.777,1.03,1.05,2.48 (inactive),0.089,0.0626
O=C1c2ccccc2[C@](Cc2ccccc2I)(C(=O)O)[C@H](c2ccc(CO)cc2)N1Cc1ccccc1,0.877,0.996,-0.101,0.0611,0.19,1.51,1.23,-1.1 (inactive),-0.0119,-0.226
C=CCC(OC(C)=O)[C@@H]1[C@@H](N(Cc2ccc(-c3ccccc3)cc2)C(=O)c2ccc(C)cc2)c2cc(OCCCO)ccc2N1C(=O)c1ccc2ccccc2c1 (stereo not given in full),-0.233,0.0822,-0.116,-0.148,-0.168,-0.138,-0.405,-2.01 (inactive),0.482,-0.0427
CN(C)CCCCNC(=O)[C@H]1C[C@H]2C(=O)N[C@@H](Cc3ccccc3)C(=O)N2[C@H]1c1cccc(OCCO)c1,0.863,0.46,-0.158,-0.436,-0.252,0.136,0.606,3.32 (inactive),-0.549,0.0092
Cc1ccc(S[C@]2(C(=O)NCCN3CCOCC3)CC(=O)N(C3CCCCC3)[C@@H]2c2ccc(CO)cc2I)cc1,-1.01,0.866,-0.0687,0.841,0.955,1.61,1.22,-2.05 (inactive),0.259,-0.279
CC(=O)c1ccc(C(O)C2C=CC3C(=O)N(C)C(=O)C3N2NC(=O)OC(C)(C)C)cc1 (stereo not given),0.301,0.169,0.152,1.13,1.61,2.11,1.35,0.929 (inactive),0.948,-0.154
[N-]=[N+]=NCc1ccccc1C[C@@]1(C(=O)O)N=C(c2ccc(OCCCO)cc2)O[C@@H]1c1ccccc1CN=[N+]=[N-],0.0419,1.34,-0.01,0.556,1.17,1.1,1.22,2.88 (inactive),0.663,-0.173
N#Cc1ccc(C(O)C2C=CC3C(=O)NC(=O)C3N2Nc2ccccn2)cc1 (stereo not given),-0.0872,-0.013,-0.0692,0.311,0.905,1.41,0.511,-0.0581 (inactive),0.12,0.113
CCN(CC)c1ccc(N2CC=CC34O[C@@H]5C=CCOC(=O)[C@@H]5[C@H]3C(=O)N(CCO)[C@@H]4C2=O)cc1 (stereo not given in full),0.73,-0.0324,-0.144,-1.03,-1.51,-0.0687,0.504,0.737 (inactive),-0.568,-0.353
[N-]=[N+]=Nc1ccccc1[C@@H]1OC(c2ccc(OCCCO)cc2)=N[C@]1(Cc1ccccc1)C(N)=O,0.379,-0.334,-0.0543,0.505,0.824,1.17,0.884,0.377 (inactive),0.277,-0.0994
COc1cc2c(cc1O)C(c1ccc(CN3CCCC3)cc1)N(Cc1cccc(OC(F)(F)F)c1)CC2 (stereo not given),0.254,0.956,-0.0568,0.0247,0.473,1.56,1.27,-0.232 (inactive),0.155,-0.0317
COCC(=C=CC[C@@H](O)c1cccc(OCCO)c1)C[C@@H](O)COCc1ccccc1,0.506,1.35,0.0918,0.718,-0.157,2.11,0.974,-0.631 (inactive),1.96,-0.169
CC(C)C(=C=CC[C@@H](O)c1ccccc1OCCO)C[C@@H](O)c1cc(Cl)cc(Cl)c1O,-0.667,1.84,-0.076,0.961,1.16,1.48,1.19,-1.95 (inactive),0.704,-0.0296
CC(C)CNC(=O)[C@@H]1c2ccccc2C(=O)N(Cc2ccccc2Cl)[C@H]1c1ccc(CO)cc1,0.29,0.0116,-0.129,-0.833,-0.595,-1.27,0.252,-1.38 (inactive),-0.295,-0.236
NCCCC[C@@H]1NC(=O)[C@H]2C[C@@H](C(=O)NCc3ccc(F)cc3)[C@@H](c3cccc(OCCO)c3)N2C1=O,-0.261,0.357,-0.0262,0.527,0.772,1.09,1.33,-0.0673 (inactive),0.182,-0.0994
CCC[C@@H]1[C@@H](Sc2ccccc2)[C@@H](C(=O)O)[C@H](c2ccc(C)cc2)N1S(=O)(=O)c1ccc(C)cc1,-0.259,0.175,0.0213,0.894,1.67,1.15,1.34,-4.1 (inactive),1.11,-0.0618
COC(=O)[C@@]1(Cc2ccc(OC)cc2)[C@@H]2[C@@H](CC(=O)[C@H]2CC(=O)C(=O)N2CCCC2)CN1C(=O)c1ccccc1,2.42,0.296,0.926,0.884,1.69,1.94,1.24,1.31 (inactive),2.67,2.65
